From PubChem BioAssay
RPL19A-GFP yeast – RPL19A-GFP expression modulators in yeast, primary screen, cell-based, S. cerevisiae, multiplex flow cytometry, MLPCN; percent response vs DMSO, % at 10 µM; AID 2025, 2009; S. cerevisiae RPL19A-GFP strain, 3 h; active compounds read low; 0.3% of 330,000 active;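 active means percent response vs DMSO below 50%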;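 further: median channel GFP fluorescence of the barcoded RPL19A-GFP strain; ratio of sample median GFP to plate DMSO average so 100% = DMSO; lower means less RPL19A-GFP as with rapamycin TOR inhibition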
AGP1-GFP MLPCN – modulators of AGP1-GFP expression in yeast TOR pathway, primary screen, cell-based, multiplex flow cytometry, S. cerevisiae, MLPCN library. AID 2066, 2009. 3 h; GFP as percent of DMSO wells. 0.02% of 320,000 active. GFP response vs DMSO, % at 10 µM;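 active means GFP response relative to DMSO above a set limit, near screen average plus 3 SD, cut at about 150% in these data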;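 further: median GFP channel fluorescence of the gated AGP1 strain per well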
LAP4-GFP MLPCN – modulators of LAP4-GFP expression in yeast, primary screen, S. cerevisiae, multiplex flow cytometry, MLPCN library. 3 h; median GFP as percent of DMSO wells. GFP response vs DMSO, % at 10 µM. 0.34% of 320,000 active;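 active means GFP response vs DMSO above a set limit, about the screen mean plus 3 SD, cut at about 150% in these data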
CIT2-GFP yeast – modulators of CIT2-GFP expression in yeast, primary screen, S. cerevisiae, GFP fusion, multiplex flow cytometry, MLPCN library; S. cerevisiae CIT2-GFP strain, 3 h; 100 means same as DMSO wells; GFP response vs DMSO, % at 10 µM; 0.065% of 320,000 active; AID 2029, 2009;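 active means GFP response relative to DMSO above a set limit, near the screen mean plus 3 SD, cut at about 150% in these data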;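 further: ratio of well median GFP fluorescence to mean of DMSO wells on the plate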
MEP2 TOR yeast – modulators of MEP2-GFP levels in yeast, primary screen, S. cerevisiae, multiplex flow cytometry, MLPCN library | S. cerevisiae MEP2-GFP strain, 3 h; 100% = DMSO control level | GFP response vs DMSO, % at 10 µM | 0.51% of 330,000 active;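 active means GFP response versus DMSO above a set limit, roughly screen mean plus 3 SD, cut at about 180% in these data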;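 further: median GFP fluorescence of the barcode-gated MEP2-GFP cells per well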
LAP4-GFP pick2 – LAP4-GFP expression modulators in yeast, confirmation, cell-based, second cherry pick, flow cytometry | shares compounds with LAP4-GFP MLPCN | S. cerevisiae LAP4-GFP strain, 3 h | GFP response vs DMSO, % at 10 µM | 20% of 590 active;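 active means GFP signal as percent of the solvent control above about 150%, meaning raised reporter expression, limit read from the data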;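 further: ratio of well median GFP fluorescence to plate DMSO mean so 100% = DMSO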
MEP2 cherry2 – modulators of MEP2-GFP levels in yeast, confirmation, S. cerevisiae, flow cytometry GFP, second cherry picks; shares compounds with LAP4-GFP MLPCN; S. cerevisiae MEP2-GFP strain, 3 h; GFP response vs DMSO, % at 10 µM; 10% of 590 active; AID 2622, 2010;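 active means GFP signal above 150% of the solvent control wells, that is a rise of more than half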;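 further: median channel GFP fluorescence of all gated yeast cells per well; ratio of median GFP to plate DMSO average so 100% = DMSO level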
RPL19A-GFP pick2 – RPL19A-GFP modulators in TOR pathway yeast, confirmation, cell-based, S. cerevisiae, flow cytometry, second cherry pick; GFP response vs DMSO, % at 10 µM; shares compounds with LAP4-GFP MLPCN; 3% of 590 active; S. cerevisiae RPL19A-GFP strain, 3 h; active compounds read low; 100% means same as DMSO wells;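 active means under 65% GFP response relative to DMSO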;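 further: median GFP channel fluorescence per well over the all cells gate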
CIT2 GFP CP2 – modulators of CIT2-GFP expression in yeast, confirmation, flow cytometry, second cherry pick, single plex | shares compounds with LAP4-GFP MLPCN | S. cerevisiae CIT2-GFP strain, 3 h; DMSO control wells read 100% | AID 2624, 2010 | 8% of 590 active | GFP response vs DMSO, % at 10 µM;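 active means GFP response vs DMSO above about 150%, limit read from the data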;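 further: median green fluorescence per well over all gated yeast cells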
AGP1 GFP CP2 – AGP1-GFP expression modulators, hit retest, confirmation, cell-based, flow cytometry, S. cerevisiae, cherry pick set 2. percent response vs DMSO, % at 10 µM. AID 2643, 2010. S. cerevisiae AGP1-GFP strain, 3 h. shares compounds with LAP4-GFP MLPCN. 590 tested, under 10 active;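 active means over 150 percent of DMSO response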;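 further: median GFP channel fluorescence over all cells without mother daughter split; sample median GFP divided by mean DMSO control so 100% equals DMSO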
s288c autofluor – compound autofluorescence in yeast s288c, dose response, artefact control for yeast TOR pathway GFP screen, s288c strain. S. cerevisiae s288c, 520 nm autofluorescence, flow cytometry, 3 h; active compounds read high; zero means same as solvent-only cells. 610 tested, under 10 active. shares compounds with LAP4-GFP MLPCN. fluorescence change (kMESF span) at 33 µM. AID 2757, 2010;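 active means fluorescence span over the dose series, or activity score, above about 33, limit read from the data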
* hit, by the source's call. Only some compounds are listed: those with a hit (about 0.92% of all), similar ones and a draw of the others.

How did Brc1ccc(-c2ccc(C3Nc4cccc5cccc(c45)N3)o2)cc1 do in these assays?
RPL19A-GFP yeast: 93; AGP1-GFP MLPCN: 94; LAP4-GFP MLPCN: 155*; CIT2-GFP yeast: 72; MEP2 TOR yeast: 90; LAP4-GFP pick2: 127; MEP2 cherry2: 106; RPL19A-GFP pick2: 91; CIT2 GFP CP2: 87; AGP1 GFP CP2: 92

How did COc1ccc(C(c2c(C)[nH]n(C(N)=S)c2=O)C(C#N)C#N)cc1 (stereo unspecified) do in these assays?
RPL19A-GFP yeast: 98; AGP1-GFP MLPCN: 76; LAP4-GFP MLPCN: 335*; CIT2-GFP yeast: 77; MEP2 TOR yeast: 98; s288c autofluor: 0.41

How did O=C(CN1CCCCC1)Nc1cc(S(=O)(=O)N2CCOCC2)ccc1N1CCCC1 do in these assays?
RPL19A-GFP yeast: 98; AGP1-GFP MLPCN: 99; LAP4-GFP MLPCN: 107; CIT2-GFP yeast: 87; MEP2 TOR yeast: 93

What do the screens show for `CCCN(CCC)c1nc(C#N)nc(N(CCC)CCC)n1`?
RPL19A-GFP yeast: 51; AGP1-GFP MLPCN: 75; LAP4-GFP MLPCN: 90; CIT2-GFP yeast: 87; MEP2 TOR yeast: 131; LAP4-GFP pick2: 103; MEP2 cherry2: 102; RPL19A-GFP pick2: 99; CIT2 GFP CP2: 107; AGP1 GFP CP2: 102

How did O=C(Nc1ccc2c(c1)OCO2)C1CCN(S(=O)(=O)c2ccc3c(c2)OCCO3)CC1 do in these assays?
RPL19A-GFP yeast: 100; AGP1-GFP MLPCN: 108; LAP4-GFP MLPCN: 98; CIT2-GFP yeast: 105; MEP2 TOR yeast: 98

Results for CN(C)c1ccc(-c2c(-c3ccc4c(c3)OCO4)noc2-c2ccsc2)cn1 ?
RPL19A-GFP yeast: 91; AGP1-GFP MLPCN: 71; LAP4-GFP MLPCN: 155*; CIT2-GFP yeast: 62; MEP2 TOR yeast: 88; LAP4-GFP pick2: 103; MEP2 cherry2: 110; RPL19A-GFP pick2: 98; CIT2 GFP CP2: 106; AGP1 GFP CP2: 98

What do the screens show for `O=C(Nc1nnc(-c2ccc(F)cc2)o1)c1cc(Cl)sc1Cl`?
RPL19A-GFP yeast: 98; AGP1-GFP MLPCN: 115; LAP4-GFP MLPCN: 164*; CIT2-GFP yeast: 102; MEP2 TOR yeast: 118; LAP4-GFP pick2: 167*; MEP2 cherry2: 121; RPL19A-GFP pick2: 112; CIT2 GFP CP2: 139; AGP1 GFP CP2: 104; s288c autofluor: 0.7

What do the screens show for `CCN(C(=O)CN1CCN(c2cccc(Cl)c2)CC1)c1c(N)n(Cc2ccccc2)c(=O)[nH]c1=O`?
RPL19A-GFP yeast: 63; AGP1-GFP MLPCN: 75; LAP4-GFP MLPCN: 96; CIT2-GFP yeast: 97; MEP2 TOR yeast: 133; LAP4-GFP pick2: 101; MEP2 cherry2: 100; RPL19A-GFP pick2: 100; CIT2 GFP CP2: 97; AGP1 GFP CP2: 101

What do the screens show for `Cc1ccccc1C(=O)NNC(=S)NC(=O)c1ccc(Cl)cc1Cl`?
RPL19A-GFP yeast: 91; AGP1-GFP MLPCN: 104; LAP4-GFP MLPCN: 182*; CIT2-GFP yeast: 104; MEP2 TOR yeast: 108; s288c autofluor: 0.4

What do the screens show for `C=CCOc1ccc(/C=C/C(=O)OCC(=O)NCCCc2ccccc2)cc1`?
RPL19A-GFP yeast: 97; AGP1-GFP MLPCN: 103; LAP4-GFP MLPCN: 101; CIT2-GFP yeast: 95; MEP2 TOR yeast: 114

How did Cc1cc(=O)oc2cc(Oc3ccc([N+](=O)[O-])cc3C(F)(F)F)ccc12 do in these assays?
RPL19A-GFP yeast: 96; AGP1-GFP MLPCN: 96; LAP4-GFP MLPCN: 99; CIT2-GFP yeast: 94; MEP2 TOR yeast: 102; LAP4-GFP pick2: 105; MEP2 cherry2: 105; RPL19A-GFP pick2: 98; CIT2 GFP CP2: 99; AGP1 GFP CP2: 103; s288c autofluor: 0.11

What do the screens show for `N#Cc1c(N)n(-c2ccc(N)cc2)c2nc3ccccc3nc12`?
RPL19A-GFP yeast: 108; AGP1-GFP MLPCN: 115; LAP4-GFP MLPCN: 115; CIT2-GFP yeast: 105; MEP2 TOR yeast: 104

What do the screens show for `O=C(O)c1ccc(COc2ccccc2C=C2C(=O)c3ccccc3C2=O)cc1`?
RPL19A-GFP yeast: 102; AGP1-GFP MLPCN: 93; LAP4-GFP MLPCN: 104; CIT2-GFP yeast: 90; MEP2 TOR yeast: 101; LAP4-GFP pick2: 110; MEP2 cherry2: 110; RPL19A-GFP pick2: 101; CIT2 GFP CP2: 108; AGP1 GFP CP2: 97; s288c autofluor: 0

How did COc1ccc(-c2c(-c3ccccc3)n(C)c3ccccc23)cc1 do in these assays?
RPL19A-GFP yeast: 104; AGP1-GFP MLPCN: 109; LAP4-GFP MLPCN: 104; CIT2-GFP yeast: 104; MEP2 TOR yeast: 102
